Screens: PubChem BioAssay, several laboratories
SMARCA2 activ: SMARCA2 function activation, primary screen; activation, % at 9.1 µM; MG213 cells, MMTV-luciferase reporter, dexamethasone, overnight; hit rate 1% among 370,000; in the data active = activation above about 7.8%;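 note: 0% = vehicle wells and 100% = reference activator wells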
GAA850 FXN act: increases GAA850 frataxin promoter reporter activity; HEK293 lucGAA850 FXN promoter luciferase reporter, 24 h; percent of 10 µM SAHA response; activation, % at 6 µM; hit rate 0.56% among 360,000;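 active = activation above the average of all compounds screened plus 3 SD, cutoff fixed separately per campaign, cut at about 7.5% in these data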;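 note: 0% = DMSO wells and 100% = 10 µM SAHA wells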
H9c2 protect: myocardial damage modulation in H9c2 cells; H9c2 cardiomyocytes, H2O2 injury protection, ATPLite, 2 h; protection from H2O2 cell death, % at 20 µM; hit rate 0.63% among 360,000; AID 588492;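 active = compounds giving at least 50% protection of heart cells from peroxide-induced death in the single-dose screen, raw or plate-pattern-corrected value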;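 note: 0% = DMSO wells with peroxide and 100% = DMSO wells without peroxide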
COUP-TFII inh: NR2F2 (human) inhibition, primary screen; P24468; HEK293T NGFI-A luciferase reporter, luminescence; inhibition, % at 8.6 µM; hit rate 0.7% among 370,000;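 active = inhibition above a per-plate cutoff, mean inhibition of test wells between control levels plus 3 SD, cut at about 38% in these data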;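 note: cells cotransfected with COUP-TFII expression vector driving the NGFI-A reporter; 0% = median of COUP-TF2 test wells and 100% = reporter-only cells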
Target sequence (P24468 whole entry, looked up): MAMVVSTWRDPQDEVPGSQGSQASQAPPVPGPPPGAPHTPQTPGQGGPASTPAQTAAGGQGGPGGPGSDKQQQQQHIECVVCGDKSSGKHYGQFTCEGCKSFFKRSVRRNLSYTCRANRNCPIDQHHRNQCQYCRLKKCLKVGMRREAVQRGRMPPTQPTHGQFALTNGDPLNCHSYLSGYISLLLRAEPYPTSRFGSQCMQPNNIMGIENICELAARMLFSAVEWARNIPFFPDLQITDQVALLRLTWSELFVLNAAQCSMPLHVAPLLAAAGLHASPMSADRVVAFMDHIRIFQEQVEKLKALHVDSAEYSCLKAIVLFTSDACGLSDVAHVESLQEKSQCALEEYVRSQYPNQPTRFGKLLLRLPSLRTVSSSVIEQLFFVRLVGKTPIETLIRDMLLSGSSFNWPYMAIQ
Gli-Sufu antag: Gli-Sufu pathway antagonism; inhibition, % at 5 µM; hit rate 0.74% among 340,000; Sufu-KO-LIGHT fibroblasts, Gli luciferase reporter luminescence;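 active = inhibition above about 55%, limit read from the data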;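 note: 0% = DMSO-treated cells and 100% = wells with medium but no cells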
GalR3 antag: human GalR3 antagonism | O60755 | HEK293 GalR3-CNG cAMP membrane potential fluorescence; galR3 body fused to GalR1 C-terminus | inhibition, % at 3 µM | hit rate 0.44% among 360,000;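 active = inhibition above the screen-wide average plus 3 SD, cut at about 13% in these data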;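 note: forskolin and galanin both at EC90 stimulate the cells; cAMP rise reported by CNG channel membrane potential dye signal; 0% = forskolin plus galanin with DMSO and 100% = forskolin alone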
Target sequence (O60755 1-299 limits assumed): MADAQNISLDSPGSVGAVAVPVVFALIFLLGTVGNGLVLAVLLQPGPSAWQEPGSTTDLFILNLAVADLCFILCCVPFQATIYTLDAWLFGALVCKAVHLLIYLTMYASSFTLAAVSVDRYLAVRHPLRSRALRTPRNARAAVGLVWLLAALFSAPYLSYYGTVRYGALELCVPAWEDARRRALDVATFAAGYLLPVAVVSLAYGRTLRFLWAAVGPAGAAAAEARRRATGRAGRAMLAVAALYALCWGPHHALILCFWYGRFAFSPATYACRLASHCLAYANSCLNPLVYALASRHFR
SMARCA2 act conf: SMARCA2 activation, confirmation screen; AID 652260; shares compounds with SMARCA2 activ; activation, % at 9.1 µM; hit rate 30% among 3,500; MG213 cells, MMTV-luciferase with dexamethasone, luminescence, overnight; MG213 cells expressing E1A, Rb sequestered; DMSO wells 0%, reference activator 100%;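 active = activation above its plate's cutoff, the mean activation of tested wells plus 3 SD, cut at about 7.9% in these data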
GAL4-VP16 Luc: activates GAL4-VP16 luciferase, flagging SMARCA2 activator hits; shares compounds with SMARCA2 activ; HEK293 GAL4-VP16 pG5luc reporter, luciferase luminescence; scaled: DMSO wells 0%, SAHA wells 100%; activation, % at 9.1 µM; hit rate 41% among 3,500;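 active = activation above the solvent-only control well mean plus 3 SD, averaged across control plates, cut at about 5.2% in these data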
The depositor's hits bear a star; · = no result given. A selection: hits, their analogues and other compounds. The true share with any hit is near 3.4%.

SMILES | SMARCA2 activ | GAA850 FXN act | H9c2 protect | COUP-TFII inh | Gli-Sufu antag | GalR3 antag | SMARCA2 act conf | GAL4-VP16 Luc
COc1ccccc1C(CC(=O)O)NS(=O)(=O)c1ccc2c(c1)N(C(C)=O)CC(C)O2 (centres undefined) | 10* | 0 | 3 | -5 | 2 | -8 | -5 | -2
CC(=O)OCC(=O)C1(O)CCC2C3CC(F)C4=CC(=O)CCC4(C)C3C(O)CC21C (centres undefined) | 3 | 2 | -1 | -22 | 15 | -5 | · | ·
CCOc1ccc(Cl)cc1/C=C1/C(=O)ON=C1C | 8.0* | 1 | 12 | 17 | -10 | -10 | 5 | 1
Cc1ccc(C(=O)NC2CCCCN(Cc3cccc(Cl)c3)C2=O)c(C)c1 (centres undefined) | -1 | · | · | -3 | · | · | · | ·
CCC(O)(CC)C(=O)NN(C(=O)CCl)c1ccccc1 | 8.7* | 3 | 7 | -9 | -24 | -2 | 2 | 0
CC(=O)Nc1ccc(S(=O)(=O)N2CC3(C)CC2CC(C)(C)C3)cc1 (centres undefined) | -1 | 2 | -5 | -27 | -4 | -2 | · | ·
CCn1c(NC(=O)c2ccccc2)nc2ccccc21 | -2 | 1 | 8 | -14 | 4 | -7 | · | ·
CCCSc1nc2cc(S(=O)(=O)N3CCOCC3)ccc2n1CC | -1 | 2 | 7 | 12 | 6 | 1 | · | ·
CCOc1ccc(C(=O)/C=C/Nc2ccc(S(=O)(=O)N=C(N)N)cc2)cc1 | 8.1* | 4 | -8 | -20 | -12 | -3 | -1 | 1
Oc1[nH]c2ccccc2c1N=Nc1ccccn1 | -1 | 5 | -2 | -22 | -28 | -6 | · | ·
CNC(=S)Nc1sc2c(c1C(=O)OC)CCC2 | 9.1* | 1 | -2 | -7 | 12 | -6 | 0 | 0
Cc1ocnc1C(=O)Nc1ccc(Cl)cc1 | 9.3* | 4 | -7 | -31 | -61 | -4 | 6 | 5
COC(=O)c1ccc(NCc2cc(O)ccc2O)cc1O | 8.5* | 7 | -15 | -2 | 0 | -1 | 6 | 3
Cc1occc1C(=O)N/N=C/C(Br)=C/c1ccccc1 | 14* | 7 | -21 | -65 | -72 | -3 | 8.2* | 15*
O=C(C1Cc2ccccc2CN1S(=O)(=O)c1ccc(F)cc1)N1CCCCCC1 (centres undefined) | 1 | 0 | 1 | -5 | -3 | -4 | · | ·
O=c1[nH]c2ccccc2cc1CN(Cc1cccnc1)S(=O)(=O)c1ccc(Cl)cc1 | 1 | -1 | 14 | 17 | -17 | 0 | · | ·
CCc1nc2c(oc3ccccc32)c(=O)[nH]1 | 2 | 2 | 2 | -18 | -4 | 1 | · | ·
O=S1(=O)c2ccc(Br)cc2OC[C@@H](c2ccccc2)N1Cc1cn(CCC2OCCO2)nn1 | -5 | · | · | 5 | · | · | · | ·
Cc1c(Cl)cccc1NC(=O)CN1CCN(CCO)CC1 | 2 | -1 | 5 | -13 | 2 | -6 | · | ·
CCC1CCCCN1C(=O)CSc1nnc(-c2cccs2)o1 (centres undefined) | 8.0* | 2 | -10 | -50 | -65 | -1 | 12* | 8.4*
O=C(NC1CCCCN(Cc2ccc(Cl)cc2)C1=O)c1ccc(F)c(F)c1 (centres undefined) | -3 | · | · | -9 | · | · | · | ·
CCN1C(=O)[C@H]2[C@@H](c3ccc(C)cc3)N3C(=O)N(c4cccc(Cl)c4)C(=O)[C@@]3(Cc3ccc(Cl)cc3)[C@H]2C1=O | 0 | 1 | -3 | 8 | 3 | -9 | · | ·
Cn1cc(-c2ccccc2C(N)=O)c(=O)c2cc(Cl)ccc21 | -3 | -1 | 2 | 9 | -1 | 2 | · | ·
COc1ccc(/C=C2\SC(N3CCc4ccccc4C3)=NC2=O)cc1 | -1 | -4 | 1 | -8 | 5 | -3 | · | ·
CN(CC(=O)Nc1ccccc1Br)C(=O)c1ccc(-c2ccc(Cl)cc2)o1 | 8.9* | 1 | -2 | 9 | -1 | 0 | -2 | 2
SMILES | SMARCA2 activ | GAA850 FXN act | H9c2 protect | COUP-TFII inh | Gli-Sufu antag | GalR3 antag | SMARCA2 act conf | GAL4-VP16 Luc
COc1ccc(Cc2c(-c3ccccc3)nc3ccc(C)cn23)c(C)c1 | 9.2* | · | · | -33 | · | -7 | 4 | 5
Cc1nn(Cc2c(F)c(F)c(F)c(F)c2F)c(C)c1NC(=O)c1cccc(COc2ccccc2Cl)c1 | 13* | 2 | -10 | -52 | -61 | -2 | 4 | 13*
C=CCN(C(=O)c1csnn1)C(C(=O)NCc1ccc(F)cc1)c1sccc1C (centres undefined) | 8.0* | 3 | 6 | 0 | 14 | -10 | -3 | -2
CCNC(=S)NNC(=O)c1ccccc1Cl | 8.2* | 0 | -2 | 7 | 0 | -8 | 6 | 0
Cc1ccc(Nc2nc(N)nc(CC#N)n2)cc1 | 12* | 3 | 2 | -28 | -37 | -11 | 8 | 6.6*
O=C(c1ccccc1)c1ccc2c(c1)OCCCO2 | 11* | 3 | -8 | -38 | -76 | -2 | 8.1* | 8.9*
OC[C@@H]1CN(Cc2ccc(Cl)cc2)C[C@H](n2cnc3c(N4CCN(c5ccccc5)CC4)ncnc32)O1 | -5 | -2 | 4 | -3 | · | -7 | · | ·
C=C1CC2C(=O)N(Cc3cc(OC)ccc3OC)C(C(=O)OCC)(C(=O)OCC)C1N2C(=O)OC(C)(C)C (centres undefined) | 0 | -1 | 1 | 0 | 5 | 1 | · | ·
Cc1cc(C=O)c(C)n1-c1ccc(N2CCOCC2)cc1 | -1 | -1 | -9 | 9 | 0 | 0 | · | ·
O=C(Nc1ccsc1C(=O)O)c1cccc(Oc2ccccc2)c1 | 6 | 1 | -16 | -19 | -20 | -9 | · | ·
Cc1occc1C(=O)NNC(=S)Nc1ccccc1 | 9.3* | 4 | 1 | -13 | -2 | -4 | 5 | 6.8*
COc1cc(/C=N/NC(=O)c2cccs2)ccc1O | -1 | 3 | -3 | -13 | 5 | -5 | · | ·
Cc1ccc(CN2CCN(c3ccccn3)CC2)s1 | 9.6* | 4 | -3 | -19 | 18 | 0 | 3 | 0
CN(c1ccc(Cl)cc1)c1cc(=O)n(C)c2ccccc12 | -6 | 3 | -6 | -27 | 23 | -1 | · | ·
CCC(=O)Nc1ccc(N2CCC(C)CC2)cc1 | 9.6* | 3 | 3 | -31 | -24 | -3 | 4 | 4
Cc1cccc(N2CCN(C(=O)c3cc(S(=O)(=O)N(C)C)ccc3Cl)CC2)c1C | · | · | · | 23 | · | · | · | ·
COc1ccc(CN2C(=O)CCCC2(C)c2nnnn2-c2c(C)cccc2C)cc1OC (centres undefined) | 1 | · | · | -12 | · | · | · | ·
CCOC(=O)Cn1nnnc1C(CC)N(Cc1cccs1)Cc1cc2cc(C)ccc2[nH]c1=O (centres undefined) | -2 | -1 | 2 | 18 | 3 | 0 | · | ·
COC(=O)c1ccccc1NC(=O)CSc1nnnn1CC(=O)O | 2 | 1 | 4 | -16 | -11 | -8 | · | ·
COc1ccccc1Cc1c(-c2cccc(Cl)c2)nc2ccc(Cl)cn12 | 3 | · | -2 | -27 | · | -4 | · | ·
